The values below come from PubChem BioAssay (NCI).

The panel holds about 83,000 compounds, 20% with a hit somewhere; the sample as a whole holds those more often.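 Testing used 96-well plates and a 48-hour single-concentration exposure. Example: -40 means 40% of the starting cells died.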 Values without a mark were called inactive. Activity calls are given as the source filed them. Rule for the calls: active = growth percent below 10; inactive = the rest.

Some test systems named below: SR leukemia; RPMI-8226 leukemia; OVCAR-8 ovarian; OVCAR-5 ovarian; OVCAR-4 ovarian; SK-OV-3 ovarian; IGROV1 ovarian; OVCAR-3 ovarian; HS 578T breast; NCI/ADR-RES ovarian.
What all share (assay): NCI-60 one-dose screen, 48 h (100 = growth as untreated, 0 = no growth, -100 = all killed)
Details in all cases: 10 µM unless noted

With `O=C1c2cccc3cccc(c23)C(=O)N1N1C(=O)c2cccc3c(N4CCOCC4)ccc(c23)C1=O`, the growth in the assay on SR leukemia was 92.4%; in the assay with RPMI-8226 leukemia, 106%; in the assay on OVCAR-8 ovarian it was 96.2%; in the assay with OVCAR-5 ovarian, 97.1%; in the assay with OVCAR-4 ovarian, 108%; in the assay with SK-OV-3 ovarian, 90%. The growth with IGROV1 ovarian is 95.6%; with OVCAR-3 ovarian, 106%; in the assay with HS 578T breast, 90.3%; in the assay on NCI/ADR-RES ovarian, 92%.
`C[C@]12CC[C@@H]3c4ccc(O)c([N+](=O)[O-])c4CC[C@H]3[C@@H]1CCC2=O`: the growth in the assay on SR leukemia is 115%; in the assay with RPMI-8226 leukemia, 90.5%; in the assay with OVCAR-8 ovarian, 112%; in the assay with OVCAR-5 ovarian, 92%; in the assay with OVCAR-4 ovarian it was 81.1%; in the assay on SK-OV-3 ovarian, 123%. Further, the growth with IGROV1 ovarian is 80.6%; in the assay with OVCAR-3 ovarian, 104%; in the assay with HS 578T breast, 78%; with NCI/ADR-RES ovarian, 94.9%.
Consider `COc1ccc(C(c2cc(OC)c(OC)c(OC)c2)N2CCN(c3ccccc3)CC2)cc1` (stereo not given), for which the growth with SR leukemia was 33.2%; in the assay on RPMI-8226 leukemia, 89.3%; with OVCAR-8 ovarian it was 99.1%; in the assay with OVCAR-5 ovarian it was 102%; with OVCAR-4 ovarian it was 89.9%; in the assay on SK-OV-3 ovarian, 78.5%. Further, the growth in the assay with IGROV1 ovarian was 72.7%; in the assay with OVCAR-3 ovarian it was 90.1%; in the assay on HS 578T breast it was 101%; in the assay on NCI/ADR-RES ovarian it was 85.9%.
Turning to `C#CCOc1ccc2ncnc(Nc3ccc(NC(=O)CCl)cc3)c2c1`, the growth is -7.69% (active) in the assay with SR leukemia; -16.7% (active) in the assay on RPMI-8226 leukemia; 2.5% (active) in the assay with OVCAR-8 ovarian; 30.5% with OVCAR-5 ovarian; -17.5% (active) with OVCAR-4 ovarian; 22.4% with SK-OV-3 ovarian. The growth is -55.3% (active) with IGROV1 ovarian, -38.6% (active) with OVCAR-3 ovarian, 27.6% in the assay on HS 578T breast and 7.93% (active) in the assay on NCI/ADR-RES ovarian.
Consider `O=C(Cn1c(-c2ccc([N+](=O)[O-])cc2)nc2ccccc21)NNC(=O)c1cccnc1`, for which the growth in the assay on SR leukemia was 75.9%; in the assay with RPMI-8226 leukemia, 77.6%; with OVCAR-8 ovarian it was 85.1%; with OVCAR-5 ovarian, 101%; with OVCAR-4 ovarian, 96.5%; in the assay with SK-OV-3 ovarian, 102%. Moreover, the growth with IGROV1 ovarian is 63.3%; in the assay on OVCAR-3 ovarian it was 97.3%; with HS 578T breast, 101%; with NCI/ADR-RES ovarian it was 87.9%.
In the case of `N#C/C(=C\c1ccc2ccccc2c1)c1cc2ccccc2[nH]1`, the growth in the assay on SR leukemia was 23.5%; in the assay with RPMI-8226 leukemia, 32.4%; in the assay with OVCAR-8 ovarian, 46.5%; with OVCAR-5 ovarian it was 61.2%; in the assay with OVCAR-4 ovarian, 88.3%; in the assay on SK-OV-3 ovarian, 64%. Besides, the growth in the assay on IGROV1 ovarian was 48.1%; in the assay on OVCAR-3 ovarian, 7.91% (active); in the assay on HS 578T breast, 25.8%; in the assay with NCI/ADR-RES ovarian it was 12.4%.
As for `COc1ccc(Cc2cc(-c3ccccc3)nn(Cc3ccccc3)c2=O)cc1OC`, the growth with SR leukemia was 40.2%; in the assay with RPMI-8226 leukemia, 15.2%; in the assay on OVCAR-8 ovarian, 32.3%; with OVCAR-5 ovarian, 68.3%; in the assay with OVCAR-4 ovarian, 32.5%; in the assay on SK-OV-3 ovarian, 74.1%. Further, the growth in the assay on IGROV1 ovarian is 47%; in the assay on OVCAR-3 ovarian, 47.6%; in the assay with HS 578T breast, 66.6%; in the assay on NCI/ADR-RES ovarian, 30.2%.
As for `CCN1CC(=O)N(/N=C2\C(=O)Nc3ccccc32)C1=S`, the growth was 83.1% with SR leukemia; 96% in the assay on RPMI-8226 leukemia; 95.4% with OVCAR-8 ovarian; 97.2% with OVCAR-5 ovarian; 97.2% with OVCAR-4 ovarian; 78.4% with SK-OV-3 ovarian. Besides, the growth was 55.3% with IGROV1 ovarian, 98.1% with OVCAR-3 ovarian, 83% in the assay with HS 578T breast and 103% in the assay with NCI/ADR-RES ovarian.
For `COc1cc(-c2nc(SCC(C)C)nc(Nc3cccc4ccccc34)c2C#N)cc(OC)c1OC`, the growth is 40.7% in the assay on SR leukemia; 91.2% in the assay with RPMI-8226 leukemia; 92.1% in the assay on OVCAR-8 ovarian; 109% with OVCAR-5 ovarian; 87.6% in the assay with OVCAR-4 ovarian; 110% in the assay on SK-OV-3 ovarian. Also, the growth in the assay with IGROV1 ovarian is 106%; in the assay with OVCAR-3 ovarian it was 117%; with HS 578T breast it was 106%; in the assay on NCI/ADR-RES ovarian, 98.8%.
In the case of `OCCNCCCOc1ccc2ncnc(Nc3ccc(Oc4cccc(C(F)(F)F)c4)c(Cl)c3)c2c1`, the growth in the assay on SR leukemia is 5.48% (active); in the assay with RPMI-8226 leukemia it was -12.1% (active); with OVCAR-8 ovarian it was 32.1%; with OVCAR-5 ovarian, 72.8%; in the assay on OVCAR-4 ovarian it was 5.48% (active); in the assay on SK-OV-3 ovarian, 13.7%. The growth in the assay on IGROV1 ovarian was -35% (active); in the assay with OVCAR-3 ovarian, 3.15% (active); with HS 578T breast, 34.2%; with NCI/ADR-RES ovarian, 69.1%.
Turning to `Cc1ccc(-n2c(=S)[nH]c3sc4c(c3c2=O)CCC(=O)C4)cc1`, the growth in the assay with SR leukemia was 28.5%; in the assay with RPMI-8226 leukemia, 22.7%; in the assay with OVCAR-8 ovarian, 50.2%; in the assay on OVCAR-5 ovarian, 87.4%; with OVCAR-4 ovarian, 69.3%; with SK-OV-3 ovarian, 91.6%. Also, the growth in the assay with IGROV1 ovarian is 48.9%; with OVCAR-3 ovarian it was 4.02% (active); in the assay on HS 578T breast, 34.3%; in the assay on NCI/ADR-RES ovarian, 27.1%.
Consider `CCCCNC(=O)Oc1ccc(/C(=C(/CC)Cc2ccccc2)c2ccc(OCCN3CCCCCC3)cc2)cc1`, for which the growth is -24.6% (active) with SR leukemia; -27.6% (active) in the assay on RPMI-8226 leukemia; 14% in the assay on OVCAR-8 ovarian; 73.6% in the assay with OVCAR-5 ovarian; 32.9% in the assay on OVCAR-4 ovarian; 82.7% in the assay with SK-OV-3 ovarian. The growth is 42.3% in the assay with IGROV1 ovarian, 72.2% in the assay with OVCAR-3 ovarian, 56.6% with HS 578T breast and 53.8% in the assay on NCI/ADR-RES ovarian.
Regarding `CCOC(=O)c1nc(Nc2ccc(NC(=O)Nc3ccc(F)cc3)cc2)c2ccccc2n1`, the growth in the assay with SR leukemia is 90.2%; in the assay with RPMI-8226 leukemia, 109%; in the assay with OVCAR-8 ovarian it was 106%; in the assay on OVCAR-5 ovarian, 108%; with OVCAR-4 ovarian, 114%; in the assay on SK-OV-3 ovarian, 100%. In addition, the growth in the assay on IGROV1 ovarian is 102%; in the assay on OVCAR-3 ovarian, 102%; with HS 578T breast it was 99.9%; with NCI/ADR-RES ovarian, 92.7%.
